Assay outcomes deposited in PubChem BioAssay by NMMLSC.
Avidin bead fluor = avidin bead compound fluorescence profile | Avidin beads, compound fluorescence 488/530 nm, flow cytometry; hits give high values | fluorescence (KMESF) at 10 µM | hit rate 0.38% among 220,000; in the data active means fluorescence above about 47
RGS7-Gao reg = modulates binding of RGS7 to human Galphao; hit rate 0.35% among 220,000; P09471; binding response (% of control), % at 10 µM; AID 1439; Multiplexed bead flow cytometry; actives lie on both sides; in the data active means binding response below about 49% or above about 150%; inconclusive means no clear call, values can overlap the other calls; inactive means in between;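 further: fluorescent Galphao held in activated GDP-AlF4 state binding bead-coupled RGS7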
RGS4-Gao reg = human RGS4-Galphao interaction regulation; binding response (% of control), % at 10 µM; P09471; Multiplexed bead flow cytometry, RGS4-Galphao binding; actives lie on both sides; hit rate 0.33% among 220,000; AID 1415; in the data active means binding response below about 49% or above about 150%; inactive means in between;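 further: fluorescent Galphao activated with aluminum fluoride binding bead-coupled RGS4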
RGS8-Gao reg = modulates binding of RGS8 to human Galphao; P09471; response (percent of control binding), % at 10 µM; hit rate 0.34% among 220,000; multiplexed bead flow cytometry; actives lie on both sides; in the data active means response below about 60% or above about 140%; inactive means in between;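 further: Galphao activated as the GDP aluminium fluoride complex binding bead-coupled RGS8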
GSH bead fluor = GSH bead compound fluorescence profile; AID 1776; fluorescence (KMESF) at 10 µM; GSH beads flow cytometry, compound fluorescence 488/530 nm; hits give high values; hit rate 0.25% among 190,000; in the data active means fluorescence above about 89;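 further: glutathione beads carrying GST-tagged Bcl family fusion proteins plus one bare bead set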
RGS16-Gao HTS = RGS16-Galphao interaction regulator (human); O15492+P09471; bead-based flow cytometry RGS16-Galphao binding, fluorescence; actives lie on both sides; binding response (% of control), % at 10 µM; hit rate 0.38% among 220,000; AID 1441;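 further: Galphao activated by GDP with aluminum fluoride before binding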
Target sequence (O15492 whole entry, looked up): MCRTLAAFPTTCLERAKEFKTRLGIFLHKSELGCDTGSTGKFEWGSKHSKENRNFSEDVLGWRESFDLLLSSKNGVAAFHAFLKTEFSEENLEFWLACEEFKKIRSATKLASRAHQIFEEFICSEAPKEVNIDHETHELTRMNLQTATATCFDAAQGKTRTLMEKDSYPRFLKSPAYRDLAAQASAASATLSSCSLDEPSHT
Target sequence (P09471 whole entry, looked up): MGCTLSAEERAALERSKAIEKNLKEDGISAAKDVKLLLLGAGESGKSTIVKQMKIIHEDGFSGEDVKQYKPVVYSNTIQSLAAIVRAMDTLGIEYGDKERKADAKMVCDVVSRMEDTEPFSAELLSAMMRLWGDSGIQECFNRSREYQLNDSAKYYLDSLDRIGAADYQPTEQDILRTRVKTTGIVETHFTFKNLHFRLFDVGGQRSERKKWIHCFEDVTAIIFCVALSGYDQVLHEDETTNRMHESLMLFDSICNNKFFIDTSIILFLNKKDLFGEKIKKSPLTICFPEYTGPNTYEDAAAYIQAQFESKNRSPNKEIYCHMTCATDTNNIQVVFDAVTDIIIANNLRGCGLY
RGS-Gao = RGS4-Galphao interaction regulator (human). shares compounds with RGS16-Gao HTS. hit rate 99% among 1,600. AID 1504. multiplexed bead flow cytometry, RGS–Galpha-o binding. RGS4–Galpha-o binding response, % at 10 µM;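 further: fluorescently labeled Galpha-o bound to GDP with aluminium fluoride binding biotinylated RGS beads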
Avidin counter = counter-screen: compounds disrupting biotin binding to avidin beads; shares compounds with RGS16-Gao HTS; streptavidin beads, fluorescein-biotin binding, flow cytometry; inhibition, % at 10 µM; 1,700 tested, under 10 active; AID 1783;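 active means inhibition above 50%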;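 further: median green fluorescence of gated singlet beads compared with DMSO control wells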
RGS8-Gao confirm = RGS8-Galphao interaction regulation, single point confirmation. shares compounds with RGS16-Gao HTS. bead-based flow cytometry RGS8-Galphao binding, fluorescence; actives lie on both sides. binding response (% of control), % at 10 µM. hit rate 3% among 1,700. AID 1836; in the data active means binding response below about 72% or above about 130%; inactive means in between;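 further: Galphao activated as GDP AlF4 complex before binding bead RGS8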
RGS7-Gao confirm = confirmation of regulators of human RGS7-Galphao interaction | shares compounds with RGS16-Gao HTS | bead-based flow cytometry RGS7-Galphao binding; actives lie on both sides | response (percent of control binding), % at 10 µM | hit rate 7.8% among 1,700 | AID 1837; in the data active means response below about 75% or above about 130%; inactive means in between;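 further: fluorescent Galphao activated with GDP and aluminum fluoride binding bead-coupled RGS7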
RGS16-Gao single = confirmation of regulators of human RGS16-Galphao interaction. bead-based flow cytometry, RGS16-Galphao binding; actives lie on both sides. response (% of control binding), % at 10 µM. hit rate 4% among 1,700. shares compounds with RGS16-Gao HTS; in the data active means response below about 74% or above about 130%; inactive means in between;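 further: Galphao activated as the GDP aluminium fluoride complex binding bead-coupled RGS16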
RGS4-Gao single = confirmation of regulators of human RGS4-Galphao interaction; shares compounds with RGS16-Gao HTS; RGS4-Galphao binding, multiplexed bead flow cytometry; actives lie on both sides; binding response (% of control), % at 10 µM; hit rate 4% among 1,700; AID 1840; in the data active means binding response below about 74% or above about 130%; inactive means in between
RGS19-Gao conf = RGS19-Galphao interaction regulation, single point confirmation. shares compounds with RGS16-Gao HTS. bead-based flow cytometry RGS19-Galphao binding; actives lie on both sides. response (percent of control binding), % at 10 µM. hit rate 5% among 1,700; in the data active means response below about 50% or above about 160%; inactive means in between
Numbers stand for hits; n = inactive; u = inconclusive; x = no result shown; + = active, no number; [ ] = dose if it differs, or a comment. Rows were chosen to be rich in hits. Some 1.2% of all compounds tested hit in one or more screens of this group. Unless noted, how the calls were made is not given here.

SMILES	Avidin bead fluor	RGS7-Gao reg	RGS4-Gao reg	RGS8-Gao reg	GSH bead fluor	RGS16-Gao HTS	RGS-Gao	Avidin counter	RGS8-Gao confirm	RGS7-Gao confirm	RGS16-Gao single	RGS4-Gao single	RGS19-Gao conf
O=C(NCc1ccccn1)NC1CCCCC1	n	n	n	n	n	n	x	x	x	x	x	x	x
Cc1ccc(C(=O)NNC2=NCCC2)cc1	n	n	n	n	n	n	x	x	x	x	x	x	x
O=C(C/C=N\OCc1ccc([N+](=O)[O-])cc1)Nc1ccc(Br)cc1	n	156.6[activator]	n	n	n	n	106.3	n	n	n	n	n	n
COc1cccc(F)c1C(C[N+](=O)[O-])c1c(N)n(C)c(=O)n(C)c1=O (centres undefined)	n	u	n	n	x	n	x	x	x	x	x	x	x
COCCCNC(=O)Cn1cc2c(n1)CCCCC2	n	n	n	n	n	n	x	x	x	x	x	x	x
CCn1c(C(=O)N2CCCC(C(=O)O)C2)cc2sccc21 (centres undefined)	n	n	n	n	n	24.1	93.0	n	n	n	n	n	n
c1ccc(-c2nnsc2-c2nc3ccccc3[nH]2)cc1	n	n	n	56	n	n	84	n	n	n	n	n	n
O=c1oc2ccccc2c(N2CCCC2)c1[N+](=O)[O-]	n	157[activator]	157[activator]	161[activator]	n	180[activator]	x	n	n	n	n	n	n
Cc1nn(C)c(C(=O)N/N=C/c2ccc(Br)cc2)c1Cl	n	40.1	46.2	58.0	n	n	x	n	n	n	n	n	n
Cc1nnc(NC(=O)CSc2nnc(Cc3ccccc3)n2Cc2ccccc2)s1	x	n	n	n	n	x	x	n	n	45	n	59	46
CCOC(=O)C(=O)Nc1ccccc1C(=O)OC	n	n	n	n	n	n	x	x	x	x	x	x	x
N#Cc1nc(COc2ccc(Br)cc2)oc1NCCN1CCOCC1	n	n	n	143.3[activator]	n	n	140.1	n	n	n	n	n	n
CCNc1ccc(C(=O)OC(C(=O)NC(N)=O)C(C)C)cc1[N+](=O)[O-] (centres undefined)	n	n	n	n	n	n	x	x	x	x	x	x	x
Nc1ccc2oc(-c3ccccc3Cl)cc(=O)c2c1O	89	167[activator]	184[activator]	n	n	n	x	n	n	n	n	n	n
O=C(CN1CCN(Cc2ccccc2F)C1=O)NCCc1ccc(Cl)cc1	60	158.7[activator]	n	n	n	n	106.7	n	n	n	n	n	n
COc1cccc(CN2CCN(C(=S)NCc3ccc(Cl)cc3)CC2)c1	n	n	n	n	n	n	x	x	x	x	x	x	x
O=C(CCC(=O)Nc1ccc(Cl)cc1Cl)NNC(=O)[C@@H]1CCCC[C@@H]1C(=O)O	n	n	n	n	n	185[activator]	108	n	n	n	n	n	n
